Results reported in article PMC7819943, “Rice protein-binding microarrays: a tool to detect cis-acting elements near promoter regions in rice”.
Over roughly 35,000 sequences, “fluorescence intensity (a.u.)” has its median near 10,000; the highest 2% begin near 52,000. The entries come from a sample that favours the highest values as a whole.

molecular target: T1, OsWOX13 (Oryza sativa, UniProt Q5QMM3 1-267); assay: protein-binding microarray (RPBM); PBS, 2% BSA, 51.3 ng/ul salmon testes DNA, 50 uM zinc acetate, 200 nM TF, 25 C, 1 h; high values mean tight binding; conditions: protein: recombinant; tags: N-terminal polyhistidine and DsRed monomer fusion (pET32a); label: CyDye5-dUTP incorporated in the synthesized complementary strand; 3' TTTTT single-stranded linker to array surface; dsDNA, one strand shown
T1 sequence: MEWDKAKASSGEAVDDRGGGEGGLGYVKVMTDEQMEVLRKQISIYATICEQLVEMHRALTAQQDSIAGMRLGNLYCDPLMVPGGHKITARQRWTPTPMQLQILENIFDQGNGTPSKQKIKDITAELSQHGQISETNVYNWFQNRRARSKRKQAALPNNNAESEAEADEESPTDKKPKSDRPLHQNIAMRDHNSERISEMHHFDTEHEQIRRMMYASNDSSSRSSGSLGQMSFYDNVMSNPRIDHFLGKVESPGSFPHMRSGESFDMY
Method in brief: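 The binding signal is fluorescence intensity per feature, in arbitrary units, read on an Axon 4000B scanner. Polyhistidine- and DsRed-tagged transcription factors (N-terminal fusions) from E. coli BL21-CodonPlus were purified on Ni–NTA and applied at 200 nM for 1 h at 25 °C to a double-stranded, BSA-blocked custom Agilent array in buffer with 50 µM zinc acetate.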

Sequence	binding signal
TTTAGATAATTAATATTTAAATAATTATACTCTCGTTTTGCGGAGTCACCTAGTGCAG	29600 fluorescence intensity (a.u.)
ATAAAGTGATTTAATTTTAGTTAAAGTTAAACTACTTTAACGGAGTCACCTAGTGCAG	21100 fluorescence intensity (a.u.)
CGTAATTGTTTAGTTGCAAAAGGATAAGCACCAAACCAAACGGAGTCACCTAGTGCAG	12400 fluorescence intensity (a.u.)
ATAATAAGATTAAAATAACATTTACCCGTTGCAAAGCACGCGGAGTCACCTAGTGCAG	3610 fluorescence intensity (a.u.)
TTCAATTGATTATGAACTGCTTGTACTCTAATCAATGGTACGGAGTCACCTAGTGCAG	55800 fluorescence intensity (a.u.)
AGTGGTGATGGGCACAATGGTGATTAGAGTGGCGGAGATCCGGAGTCACCTAGTGCAG	7460 fluorescence intensity (a.u.)
TTTAACACAAATGAGAACTTGATCGATTCCTCGTATTGTTCGGAGTCACCTAGTGCAG	3850 fluorescence intensity (a.u.)
ATTAAATTTGAAAATTTATTAAATTGTGCTGATAAGTCAACGGAGTCACCTAGTGCAG	14500 fluorescence intensity (a.u.)
TGGTCAGATAGCTAGATTGATATCCCTCTCTCTCTCTCACCGGAGTCACCTAGTGCAG	13900 fluorescence intensity (a.u.)
GTATGTGATTTTCTTTAATTAGAGTTCTTGCCTAAGGTTGCGGAGTCACCTAGTGCAG	38300 fluorescence intensity (a.u.)
TCGTTCTTCATGGTTGGGGCTGATTAGGTTGATGAGATAGCGGAGTCACCTAGTGCAG	3850 fluorescence intensity (a.u.)
ATCCATGATTAACAGTTGATTACTGTAGCAAATCATGGATCGGAGTCACCTAGTGCAG	34400 fluorescence intensity (a.u.)
AGATAATTCTTACTAGATGATTATTGTATATGCTGCTATCCGGAGTCACCTAGTGCAG	9000 fluorescence intensity (a.u.)
AGTGATTAGTGAAGCAAAGGAAGACGACGAGTGACACGAGCGGAGTCACCTAGTGCAG	21900 fluorescence intensity (a.u.)
CAACACATGATTGCCGGGCTTTCTTCCCTCTCGTCCTGAGCGGAGTCACCTAGTGCAG	32000 fluorescence intensity (a.u.)
GCACTAGTGATTGGAACAATATTAATTTCAGAAACATTGCCGGAGTCACCTAGTGCAG	32700 fluorescence intensity (a.u.)
CATTAATTAGATTGAGACAGTACTGAGATGATTGCCGCCCCGGAGTCACCTAGTGCAG	65200 fluorescence intensity (a.u.)
ACACTAAATTAATGTATGCAATGTCCATTGGTAAATAACTCGGAGTCACCTAGTGCAG	14900 fluorescence intensity (a.u.)
CACAATTCCTTCTAATTATTTGATAATCAAGTTTCTCCTTCGGAGTCACCTAGTGCAG	9620 fluorescence intensity (a.u.)
CTAGAAATTAGGTGATTAATTTATTAAACACAATATTGCCCGGAGTCACCTAGTGCAG	56900 fluorescence intensity (a.u.)
AAATTTTGAAATTGTTAATATGATATAAATGAGATATAGCCGGAGTCACCTAGTGCAG	3970 fluorescence intensity (a.u.)

Sequence	binding signal
TGGATTGAGATATTTATTTATGATGATCACATCTGCACCTCGGAGTCACCTAGTGCAG	9980 fluorescence intensity (a.u.)
GTCTTGTTCATAATAGACTGGACTCTTTGATTCCTGTGTGCGGAGTCACCTAGTGCAG	3330 fluorescence intensity (a.u.)
ATGAATTGTTAATTTTGCAAGCTGAACTTCTCATGTTTGGCGGAGTCACCTAGTGCAG	11100 fluorescence intensity (a.u.)
TTATTTATCAGTCTGATTTTATATAATGTAATATTATGCACGGAGTCACCTAGTGCAG	3150 fluorescence intensity (a.u.)
AGAAATTGTGTGATTTATTGTAGTGTGTAGAAATTTATAGCGGAGTCACCTAGTGCAG	11700 fluorescence intensity (a.u.)
AGGACTAATAGATTTCCAAGATGATCGGGACTGACCGATCCGGAGTCACCTAGTGCAG	10600 fluorescence intensity (a.u.)
GTTGATGAGAGTGAAATTTGATTGACAAAGGATTGACTGGCGGAGTCACCTAGTGCAG	64400 fluorescence intensity (a.u.)
TAAAATTGAAAATTTGATTGAAATTGGAACGATGTGATGGCGGAGTCACCTAGTGCAG	64500 fluorescence intensity (a.u.)
TTGTAAATTACCTGCAAGGAAGAATTAACCAAGATGTCTTCGGAGTCACCTAGTGCAG	5040 fluorescence intensity (a.u.)
CTGAGATGCTAATTGTGTGTACACTGTTGAGCACATTTGACGGAGTCACCTAGTGCAG	3680 fluorescence intensity (a.u.)
TAAGACTAATTATTCTTTTAGTAATAGACGACGTACTCGCCGGAGTCACCTAGTGCAG	22300 fluorescence intensity (a.u.)
AGTTTGGATTTTGGTTGAAATTGAAGATAATGTGACTGAACGGAGTCACCTAGTGCAG	3240 fluorescence intensity (a.u.)
GACACTGGGTAAATTATTCAATTCTAACTAAATTATATGACGGAGTCACCTAGTGCAG	4590 fluorescence intensity (a.u.)
TCTGATTGCAATCATTCTTGAATTCTGATACATATTGGATCGGAGTCACCTAGTGCAG	60300 fluorescence intensity (a.u.)
TCGAGATGGATAATTAGATTGATTGATTGGCCGATAGCCCCGGAGTCACCTAGTGCAG	65100 fluorescence intensity (a.u.)
AAAATTTAATTGATTATATGCTAATAACTTTCTTGTTTTGCGGAGTCACCTAGTGCAG	51600 fluorescence intensity (a.u.)
GGAATTGGTAACAGCAAGCTTAACAGAGAAAGGTAGTCGACGGAGTCACCTAGTGCAG	8350 fluorescence intensity (a.u.)
ACAATTGATAGATTTGTCTGTTGCTTTGCTTTGATTCCTCCGGAGTCACCTAGTGCAG	43800 fluorescence intensity (a.u.)
TAAAATTTGGAACTGAAATTTCTAACATTTCGGGTCCATCCGGAGTCACCTAGTGCAG	4680 fluorescence intensity (a.u.)
TTTTAAATTTCATTATATAATGATTAATTTGGGAATGAGGCGGAGTCACCTAGTGCAG	30800 fluorescence intensity (a.u.)
CCATTAATTAATTAACCTGCAGCCTCAATTATTTGGTCTCCGGAGTCACCTAGTGCAG	57600 fluorescence intensity (a.u.)

Sequence	binding signal
CTGATTGAAATTGAAAGTTTGATTGAAATTGAAACGATGCCGGAGTCACCTAGTGCAG	65300 fluorescence intensity (a.u.)
CTCCTTAATTTACTTATTTGTCTTTAATTGGTTCTCGCACCGGAGTCACCTAGTGCAG	33700 fluorescence intensity (a.u.)
AATTTGAAATTTCAAACTTAATTTTAACATTGATTTTGAGCGGAGTCACCTAGTGCAG	6660 fluorescence intensity (a.u.)
ATATAATTAATTAAAATATTAATTATTATTTGTAAAATGGCGGAGTCACCTAGTGCAG	65500 fluorescence intensity (a.u.)
AATTTTCTTATGATTAGCATTTCTATTGCTATTAGATGATCGGAGTCACCTAGTGCAG	8930 fluorescence intensity (a.u.)
AAAAGCACATGATTATATCTCATTTTATGGTCTTAGAGCACGGAGTCACCTAGTGCAG	3350 fluorescence intensity (a.u.)
CATTGATTTTGTTTTATTATTTTGGTTGGTGGTGCCGTGTCGGAGTCACCTAGTGCAG	39100 fluorescence intensity (a.u.)
GATGAAACATTTGACATGAACTAAATTTTGTTCGGCAGTTCGGAGTCACCTAGTGCAG	5180 fluorescence intensity (a.u.)
GTATGATTGGTTATGTAAAGTTTGTTTCTTGTTCTAGAGGCGGAGTCACCTAGTGCAG	58400 fluorescence intensity (a.u.)
GGTAATAGAGAGACCACTAATAAAGATTGTTGTACCTGTGCGGAGTCACCTAGTGCAG	3690 fluorescence intensity (a.u.)
GGGCCTGGTCCTGATTGGACTTCCTTATCTGTCTATCACACGGAGTCACCTAGTGCAG	10700 fluorescence intensity (a.u.)
ACTTGCATGCTTAATTGATTTAGTTGGTGACCTTATATCTCGGAGTCACCTAGTGCAG	37800 fluorescence intensity (a.u.)
ACATCATTGACATAATATGATTTAACAACAAACAATTTAGCGGAGTCACCTAGTGCAG	34800 fluorescence intensity (a.u.)
ATGATAACTGATTGCAATAAGGTTAGGATGTTGTCACACCCGGAGTCACCTAGTGCAG	52900 fluorescence intensity (a.u.)
AAAATTGATGTTCTCTTTGGTGCATTTCTTTCTTATTGTCCGGAGTCACCTAGTGCAG	26800 fluorescence intensity (a.u.)
AAAGTTTGGATTTTGATTGAAATTGAAGATGATGTGACTGCGGAGTCACCTAGTGCAG	26700 fluorescence intensity (a.u.)
TGGAGAGTTTTGATTGGTTGGGAAGAGAATGTTGATAGAGCGGAGTCACCTAGTGCAG	20200 fluorescence intensity (a.u.)
TATGAATGACATATAAACAGATAATCGTGTTCACCGAATGCGGAGTCACCTAGTGCAG	20900 fluorescence intensity (a.u.)
TATTAATTTAATAAAATTAATTTGGTAATGTAAATATTATCGGAGTCACCTAGTGCAG	15600 fluorescence intensity (a.u.)
TAGTACTACTCATCACCAATCAGCTGCCACACATGCATGGCGGAGTCACCTAGTGCAG	5430 fluorescence intensity (a.u.)
CCTTCGATTATTGGCACGGATTGTTTATCCAGGTAAGACTCGGAGTCACCTAGTGCAG	13300 fluorescence intensity (a.u.)

Sequence	binding signal
GCTCCAATTTAATTTCAAAATGAATTTATATATTCATTGTCGGAGTCACCTAGTGCAG	14100 fluorescence intensity (a.u.)
CAATTATCAATCAGTCTGAAATCTTGCATTTGCATTTGCACGGAGTCACCTAGTGCAG	22400 fluorescence intensity (a.u.)
TTAACAATTGAAAGATCATCTCATTGGTTAATTTATTTGGCGGAGTCACCTAGTGCAG	6220 fluorescence intensity (a.u.)
TTTTCTTTCTTGATTGGGAAGGAAATTGGTGGTTAATCTCCGGAGTCACCTAGTGCAG	23700 fluorescence intensity (a.u.)
ATGTTCCTGATTACCCGGTTAGTAAAATTTGAATCGTACTCGGAGTCACCTAGTGCAG	10600 fluorescence intensity (a.u.)
CGCGCCAATCATCTCCCGCTCCCTCTTATCCTCCCCTCTCCGGAGTCACCTAGTGCAG	14100 fluorescence intensity (a.u.)
ATGATTGATTGCTTTTCCTAAATCCTAACCATGATGCTGTCGGAGTCACCTAGTGCAG	65000 fluorescence intensity (a.u.)
TCACAATAGATAATTTATTCACTGAAAATTTTAGTTTTGGCGGAGTCACCTAGTGCAG	11100 fluorescence intensity (a.u.)
CTGCTTAATTACTTCAGCCTTTACACATCAGCATATCATACGGAGTCACCTAGTGCAG	8250 fluorescence intensity (a.u.)
GGTAATTTGTCCGGTATTGAAAGTTTAGGGTGAGCAATGTCGGAGTCACCTAGTGCAG	22900 fluorescence intensity (a.u.)
AAGATAGATAGATTCATCGCGATCGATCGAGCGGGAGGTACGGAGTCACCTAGTGCAG	22500 fluorescence intensity (a.u.)
CCCTTAATTAATTAAAACCGGTCACAGTATGTCCTTTAATCGGAGTCACCTAGTGCAG	41300 fluorescence intensity (a.u.)
GTCTTCAAATTATATTAGTTATAACTATAGTTCACACAATCGGAGTCACCTAGTGCAG	4610 fluorescence intensity (a.u.)
GATATGAGTGACTAATTGACTTTGTGTTGATTTCGAGCAGCGGAGTCACCTAGTGCAG	34600 fluorescence intensity (a.u.)
TTAATTGGATTGTTTTGATTCGTTGGAGAAGTTAGGAATACGGAGTCACCTAGTGCAG	28600 fluorescence intensity (a.u.)
ACACTTGGAGATTGGTAATAGATTACAGAAAGTTGAATGCCGGAGTCACCTAGTGCAG	14300 fluorescence intensity (a.u.)
ATATCAATTAATGCTTCAAGATTAGCACCCATATTATATGCGGAGTCACCTAGTGCAG	35100 fluorescence intensity (a.u.)
GGGGATTGGGAGTTTATACAAGGGAATTGATGGTGAGATTCGGAGTCACCTAGTGCAG	21000 fluorescence intensity (a.u.)
TATAAAATTATAGATAATATAACATGTTTGCATGATGTTTCGGAGTCACCTAGTGCAG	5670 fluorescence intensity (a.u.)
GGCTATTTCGTCCCAATTACCAATGGGCTAATTTTGGATCCGGAGTCACCTAGTGCAG	5000 fluorescence intensity (a.u.)
CACTCTTGCATTTCTTTGATTGCAAATTTCCAAGGCAGAACGGAGTCACCTAGTGCAG	5250 fluorescence intensity (a.u.)
